Vif-A3G inh = qHTS for Inhibitors of Vif-A3G Interactions: qHTS | 410,000 compounds, 0.076% hits | HeLa A3G-eYFP + Vif (tagged APOBEC3G with the HIV-1 protein that degrades it), YFP fluorescence, overnight | AID 602310, 2012 | Potency, µM (doses to about 46.1 µM), without a hit: at the highest dose activity, negative = active, hits mostly inhibitors | DNA dC->dU-editing enzyme APOBEC-3G (Homo sapiens), Q9HC16; further: on the % scale 0 is the no-effect control and ±100 the full control effect; nearly all actives have a fitted effect of over 60% in size
Target sequence (Q9HC16 whole entry, looked up): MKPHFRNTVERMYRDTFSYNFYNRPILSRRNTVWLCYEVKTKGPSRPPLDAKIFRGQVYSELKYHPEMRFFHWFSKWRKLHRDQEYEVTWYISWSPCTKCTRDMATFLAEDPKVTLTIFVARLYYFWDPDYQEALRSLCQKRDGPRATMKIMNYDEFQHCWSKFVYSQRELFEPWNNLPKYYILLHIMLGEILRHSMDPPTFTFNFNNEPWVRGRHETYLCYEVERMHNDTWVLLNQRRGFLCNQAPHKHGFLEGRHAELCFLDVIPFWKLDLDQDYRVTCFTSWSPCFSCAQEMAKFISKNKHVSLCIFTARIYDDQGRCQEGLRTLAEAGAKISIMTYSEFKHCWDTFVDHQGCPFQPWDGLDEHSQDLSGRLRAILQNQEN
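Read-out is eYFP fluorescence (Ex 488/Em 500-530) from Vif-expressing HeLa A3G-eYFP cells; more signal means A3G escaped Vif-mediated degradation. Cells plated overnight, compound pinned in, incubated overnight at 37 deg C.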
FUS suppressor = qHTS for Suppressors of FUS Proteinopathy: Primary screen using FUS-linked yeast assay; 390,000 compounds, 0.24% hits; AID 1347120, 2019; Potency, µM (top dose mostly 76.6 µM), most hits filed as activators; S. cerevisiae FUS-expressing, growth rescue, OD600, 24 h;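 further: plate controls were DMSO vehicle for no effect and reference control for full effect; nearly all actives have a fitted effect of over 55% in size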
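Cultures pregrown in 2.5% raffinose medium are shifted to minimal medium containing 2% galactose to express toxic FUS. Compounds are tested at several concentrations. After 24hr at 30C, growth is quantified at 600 nm absorbance.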
Vif-APOBEC3F blk = qHTS for Inhibitors of Vif-A3F Interactions: qHTS; HeLa A3F-eYFP + Vif (tagged APOBEC3F with the HIV-1 protein that degrades it), YFP fluorescence increase; Potency, µM (titrated, usually from 46.1 µM), for the others: at the top dose activity, negative = active; 390,000 compounds, 0.2% hits; AID 602313, 2012; further: % of control where 0% means no effect; nearly all actives have a fitted effect of over 65% in size
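HeLa cells stably expressing Vif plus C-terminally eYFP-tagged A3F were seeded, incubated overnight at 37 deg C, dosed with compound, incubated overnight again at 37 deg C. Yellow fluorescence (Ex 488/Em 500-530) reported blocked Vif-mediated A3F-eYFP degradation.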
PINK1 expr mod = A Quantitative High throughput Screen to Identify Chemical Modulators of PINK1 Expression; PINK1 immunofluorescence, high-content cytometry, 24 h; Potency, µM (series often up to 76.6 µM), without a hit: top-dose activation (PINK1 increase), most hits filed as activators; AID 624263, 2012; 410,000 compounds, 0.2% hits; active means well fitted activation curve with a large enough effect; inconclusive means small, poorly fitted or top-dose-only effect; cell line not stated here; further: % of control where 0% means no effect; nearly all actives have a fitted effect of over 65% in size
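Stable cell line treated 24 h with compounds at 5 concentrations (CCCP controls), then fixed and immunostained for PINK1 plus nuclear and cell stains; PINK1 immunofluorescence quantified by laser-scanning microplate cytometry.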
GRP78 ERSR act = qHTS for Inducers of the Endoplasmic Reticulum Stress Response (ERSR) in Human Glioma: qHTS. U87-MG GRP78 promoter luciferase reporter, 16 h. Potency, µM, inactives show at the top dose activation, usual class: activators. 420,000 compounds, 0.02% hits. AID 602332, 2012; further: series mostly up to about 76 µM; % of control where 0% means no effect; nearly all actives have a fitted effect of over 35% in size
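Stably transfected U87-MG human glioma cells carrying a GRP78-based luminescent sensor were seeded at 1000 cells/well, pin-dosed with compounds and incubated 16 h. Luciferase reagent was then added, and end-point luminescence was read after 10 min at room temperature.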
Abeta yeast res = qHTS for compounds that reverse cellular toxicity of Amyloid beta (A-beta) peptide in yeast: Primary Screen. yeast expressing A-beta42, growth rescue, OD600, 48 h; response scale: 0% DMSO, 100% iron-clioquinol control. Potency, µM (highest dose often 46.1 µM), hits mostly activators. 410,000 compounds, 0.063% hits. AID 1347071, 2019; further: nearly all actives have a fitted effect of over 55% in size
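Growth rescue measured by 600 nm absorbance after 48 h yeast culture at 30 C with compound. Values normalized between DMSO and an equimolar ferric chloride plus clioquinol control.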
Active calls of the source: *; i = inactive; u = inconclusive; x = not tested or not shown; [ ] = another dose, or the depositor's remark. Rows were chosen to be rich in hits. Some 0.69% of all compounds tested hit in one or more screens of this group. Unless noted, the call rests on the fitted dose curve; in most records, active means well fitted curve in the direction sought with a large enough effect; inconclusive means small, poorly fitted or top-dose-only effect, or another doubt; inactive means no such curve, though single readings can be large; an effect the other way counts as inactive or inconclusive. Potency means the concentration at half of the fitted maximal effect.

SMILES	Vif-A3G inh	FUS suppressor	Vif-APOBEC3F blk	PINK1 expr mod	GRP78 ERSR act	Abeta yeast res
Cc1ccc(S(=O)(=O)N2CN(Cc3ccco3)c3nc4ccccc4nc32)cc1	-13%	i	-5%	2%	3%	i
C=CCSc1nc2sc3c(c2c(=O)n1CC)CCC3	-4%	i	22µM*	8%	-5%	i
Cc1ccc(-c2cc(N)n[nH]2)cc1	-7%	28µM*	-6%	1%[38.3 µM]	0%	i
CCN(CC)S(=O)(=O)c1ccc(C)c(NC(=S)Nc2cccc(S(=O)(=O)N3CCCCCC3)c2)c1	2%	x	-7%	25µM*	-4%	i
O=C(Nc1ccc2oc(-c3ccccc3)nc2c1)c1ccc2c(c1)OCCO2	-13%	i	8%	13µM*	2%	i
CC(C)c1c(C(=O)N(C)Cc2cccc3ncccc23)cnn1-c1nccc(-c2ccccc2F)n1	x	x	x	-1%	-5%	x
Oc1[nH]c2ccccc2c1N=Nc1ccccc1	u	i	25µM*	1%	4%	i
COc1ccc2c(c1)OC(C)CN(CCNC(=O)c1cc3cc(F)ccc3[nH]1)C2 (stereo not given)	x	x	x	-1%	-1%	x
c1ccc(CNc2c(-c3cccc(SC4CCCCC4)c3)nc3ccccn23)cc1	-10%	u	0%	u	-4%	i
C=CCc1c(C)nc(-c2ccccc2)nc1Nc1ccccc1O	u	i	22µM*	u	-4%	i
CCN1CCN(C(=O)c2cc(NC(=O)COC)cc3nc(-c4ccncc4)n(C)c23)CC1	x	x	x	1%	-2%	x
COc1cc(C(=O)N(Cc2cc3ccc(C)cc3nc2N(C)C)C2CC2)cc(OC)c1OC	x	x	x	-1%	u	x
NC(=O)C1CCN(c2nc(-c3ccc4c(c3)OCCCO4)cs2)CC1	x	25µM*	x	x	x	x
COc1ccc(-c2n(Cc3ccccc3)c3ccccc3[n+]2Cc2ccccc2)cc1	5%	i	-3%	11µM*	-4%	i
Cc1ccc(C)n1-c1sc2c(c1C(=O)O)CCCC2	0%	i	0%	-1%	-2%	i
CC(=O)Cc1nsc(NC(=O)c2ccc(-c3cc(C(F)(F)F)ccc3Cl)o2)n1	-13%	i	0%	5µM*	-5%	i
CC(C)(C)n1ncc2c(=O)n(Cc3ccc(OC(F)(F)F)cc3)cnc21	-1%	x	x	x	-2%	x
O=c1c(O)c(-c2cccs2)oc2ccc(Cl)cc12	u	x	u	0%	1%	i
CC(C)CC[n+]1ccccc1/C=C/c1ccc(N(C)C)cc1	10µM*	i	7.9µM*	32µM*	-11%	i
CCCCNc1c(-c2ccc(OC)c(SC3CCCCC3)c2)nc2ccc(C)cn12	-20%	u	u	u	-9%	i
COc1cc(/C=C2\SC(=S)N(CC(=O)Nc3ccccn3)C2=O)cc(OC)c1OC	-28%	i	-20%	9%	-2%	i
CCOC(=O)/C(C#N)=C\c1ccc(CC)s1	0%	i	-8%	1%	4%	i
O=C(Nc1cccc(Cl)c1)Nc1cc(S(=O)(=O)N2CCCCC2)ccc1Cl	-1%	i	-15%	14µM*	-4%	i

Screening data: PubChem BioAssay, National Center for Advancing Translational Sciences (NCATS)
